Experimental findings from PubChem BioAssay (NCI) are described below.

Test systems include NCI-H23 lung; NCI-H226 lung; NCI-H322M lung; HOP-62 NSCLC; NCI-H460 lung; HOP-92 NSCLC; NCI-H522 lung; A549/ATCC NSCLC; 786-0 renal; COLO 205 colon.
Experiment in all cases: NCI-60 one-dose screen, 48 h (100 = growth as untreated, 0 = no growth, -100 = all killed)
Holding throughout (conditions): 10 µM unless noted

The panel holds about 83,000 compounds, 20% with a hit somewhere; the sample as a whole holds those more often.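 For each line, cells grew in 96-well plates with the test compound present at a single concentration for 48 hours.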 Unmarked numbers belong to inactive results. The source made the active and inactive calls. Rule for the calls: active = growth percent below 10; inactive = the rest.

Regarding `CC(=O)C(C)Cc1cc2c(cc1C)C(C)(C)CCC2(C)C` (stereo not given), the growth in the assay on NCI-H23 lung was 95.3%; in the assay on NCI-H226 lung it was 99.5%; with NCI-H322M lung it was 97.8%; in the assay with HOP-62 NSCLC, 82.4%; in the assay with NCI-H460 lung, 107%; with HOP-92 NSCLC it was 85.7%. For the same compound, the growth in the assay on NCI-H522 lung was 85.3%; with A549/ATCC NSCLC, 79.2%; with 786-0 renal it was 95.2%; in the assay with COLO 205 colon, 105%.

As to `O=C(CSc1nnc(-c2ccc(NC(=O)c3cccnc3)cc2)o1)Nc1cccc(Br)c1`, the growth in the assay on NCI-H23 lung was 92.8%; in the assay with NCI-H226 lung, 97.7%; with NCI-H322M lung, 97.2%; in the assay on HOP-62 NSCLC, 99.2%; with NCI-H460 lung it was 103%; in the assay with HOP-92 NSCLC it was 88.7%. Besides, the growth in the assay with NCI-H522 lung was 41.4%; with A549/ATCC NSCLC, 95.1%; in the assay on 786-0 renal, 94.2%; in the assay with COLO 205 colon, 88.4%.

As for `O=C1/C(=C\c2cccnc2)SC(=S)N1CCc1ccc(O)cc1`, the growth with NCI-H23 lung is 50%; with NCI-H226 lung it was 94.2%; in the assay on NCI-H322M lung it was 91.5%; in the assay with HOP-62 NSCLC, 45.6%; in the assay on NCI-H460 lung it was 18.7%; in the assay with HOP-92 NSCLC it was 27.4%. Besides, the growth was 11.9% in the assay on NCI-H522 lung, 93.9% with A549/ATCC NSCLC, 39.1% with 786-0 renal and 79.9% in the assay with COLO 205 colon.

Regarding `COC(=O)[C@]12CC[C@@H](C)[C@H](C)[C@@H]1C1=CC[C@@H]3[C@@]4(C)C(C=O)=C[C@@](C)(COC(=O)/C=C/c5ccccc5)[C@@H]4[C@H](O)C[C@@]3(C)[C@]1(C)CC2`, the growth with NCI-H23 lung was 10.4%; with NCI-H226 lung, 10.1%; with NCI-H322M lung, 42%; with HOP-62 NSCLC, -5.38% (active); in the assay on NCI-H460 lung it was -19.1% (active); in the assay on HOP-92 NSCLC it was -5.49% (active). In addition, the growth in the assay on NCI-H522 lung is -16.3% (active); with A549/ATCC NSCLC it was 3.82% (active); with 786-0 renal, -5.1% (active); in the assay on COLO 205 colon, -37% (active).

For the compound `CC1=NOC(=O)/C1=C\c1ccc(O)cc1`, the growth was 102% in the assay on NCI-H23 lung; 108% in the assay on NCI-H226 lung; 95.2% in the assay on NCI-H322M lung; 99.5% with HOP-62 NSCLC; 109% in the assay with NCI-H460 lung; 101% in the assay on HOP-92 NSCLC. Also, the growth in the assay with NCI-H522 lung was 97.5%; with A549/ATCC NSCLC, 97.4%; in the assay with 786-0 renal, 101%; in the assay on COLO 205 colon it was 109%.

Regarding `COc1ccc(OC)c(-c2c(C#N)c(-c3ccc(Cl)cc3)nc3c2c(-c2ccccc2)nn3-c2ccccc2)c1`, the growth was 102% in the assay on NCI-H23 lung; 98.3% with NCI-H226 lung; 95.7% in the assay on NCI-H322M lung; 99.3% in the assay on HOP-62 NSCLC; 103% in the assay on NCI-H460 lung; 101% with HOP-92 NSCLC. The growth was 86% in the assay on NCI-H522 lung, 98.4% with A549/ATCC NSCLC, 98.1% in the assay with 786-0 renal and 104% with COLO 205 colon.

As for `O=C(CSc1nccc(Nc2ccc(S(=O)(=O)Nc3nccs3)cc2)n1)c1ccc(F)cc1`, the growth with NCI-H23 lung was 97.6%; with NCI-H226 lung, 102%; in the assay with NCI-H322M lung, 106%; in the assay on HOP-62 NSCLC, 106%; in the assay with NCI-H460 lung, 106%; with HOP-92 NSCLC, 106%. Moreover, the growth is 88.6% in the assay on NCI-H522 lung, 104% with A549/ATCC NSCLC, 103% in the assay with 786-0 renal and 108% in the assay on COLO 205 colon.

With `COc1ccc(-c2c(N)n[nH]c2-c2ccc(Cl)cc2O)cc1OC`, the growth is 83.2% with NCI-H23 lung; 79.8% in the assay on NCI-H226 lung; 92.4% in the assay on NCI-H322M lung; 91.5% in the assay on HOP-62 NSCLC; 94.5% with NCI-H460 lung; 69.2% with HOP-92 NSCLC. The growth is 84.3% with NCI-H522 lung, 92.9% in the assay with A549/ATCC NSCLC, 86.6% in the assay on 786-0 renal and 113% in the assay on COLO 205 colon.

Turning to `COc1cccc(-c2nc3sccn3c2-c2ccnc(NCCNS(=O)(=O)c3ccc(C(F)(F)F)cc3)c2)c1`, the growth with NCI-H23 lung was 53.7%; in the assay with NCI-H226 lung, 34.8%; in the assay with NCI-H322M lung it was 72.3%; in the assay on HOP-62 NSCLC, 62%; with NCI-H460 lung, 35.6%; in the assay on HOP-92 NSCLC, 34.4%. The growth in the assay on NCI-H522 lung was 55.7%; in the assay with A549/ATCC NSCLC it was 38.1%; in the assay with 786-0 renal it was 51.6%; with COLO 205 colon, 28.5%.

For the compound `COc1cccc(-c2nn(-c3ccccc3)cc2-c2ccnc(NCCNC(=O)Nc3ccccc3)c2)c1`, the growth was 62.5% with NCI-H23 lung; 63.9% in the assay with NCI-H226 lung; 89.8% with NCI-H322M lung; 58.7% in the assay on HOP-62 NSCLC; 53.8% in the assay with NCI-H460 lung; 33% in the assay with HOP-92 NSCLC. For the same compound, the growth was 47.6% in the assay with NCI-H522 lung, 30.4% in the assay with A549/ATCC NSCLC, 43.2% with 786-0 renal and 50.4% in the assay on COLO 205 colon.

As to `CCCCCCCCCOc1c(OC)cc(C2CC(=O)Nc3c2c(C)nn3-c2nc3ccccc3[nH]2)cc1OC` (stereo not given), the growth is -50% (active) in the assay on NCI-H23 lung; -61.6% (active) in the assay on NCI-H226 lung; -58.1% (active) in the assay with NCI-H322M lung; -32.9% (active) with HOP-62 NSCLC; -23.4% (active) in the assay on NCI-H460 lung; -23.4% (active) in the assay on HOP-92 NSCLC. The growth is -65.2% (active) with NCI-H522 lung, -56% (active) with A549/ATCC NSCLC, -70.7% (active) in the assay on 786-0 renal and 3.77% (active) with COLO 205 colon.

With `OC(COc1ccccc1Cl)COc1ccccc1Cl`, the growth in the assay with NCI-H23 lung is 94.1%; in the assay with NCI-H226 lung, 95.3%; in the assay with NCI-H322M lung, 110%; with HOP-62 NSCLC, 117%; in the assay on NCI-H460 lung, 107%; in the assay on HOP-92 NSCLC it was 102%. The growth was 88.3% with NCI-H522 lung, 93.2% in the assay on A549/ATCC NSCLC, 103% in the assay on 786-0 renal and 112% with COLO 205 colon.

Regarding `Cc1ccc(-c2c(-c3ccccc3)c(=O)oc3ccc(C)cc23)cc1`, the growth with NCI-H23 lung is 96.1%; in the assay with NCI-H226 lung, 89.6%; with NCI-H322M lung, 97.8%; with HOP-62 NSCLC, 101%; in the assay with NCI-H460 lung, 93.8%; with HOP-92 NSCLC, 84%. Also, the growth in the assay with NCI-H522 lung was 107%; in the assay on A549/ATCC NSCLC, 91%; in the assay on 786-0 renal, 105%; in the assay with COLO 205 colon, 91.4%.
